According to PubChem BioAssay (NCI):
Compounds without any hit were thinned out: in the full panel of roughly 83,000, 20% have a hit.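 Single-dose data. Exposure time 48 hours. Values below 10 considered active.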 Values without a mark were called inactive. Active and inactive are the calls of the source.

system: COLO 205 colon; assay: NCI-60 one-dose screen, 48 h (100 = growth as untreated, 0 = no growth, -100 = all killed); settings: 10 µM unless noted

Going from `CCN(CC)c1ccc(/C=C2\Oc3ccc(O)c(I)c3C2=O)cc1` to `CNc1ccc(Br)c2c1C(=O)c1ccccc1C2=O`, the growth rises from 64.3% to 132%.

Compared with `CC1(c2ccc(Cl)cc2)OC(=O)CC(=O)O1`, `O=C1Nc2ccc(Cl)cc2C12Nc1cc(Cl)ccc1S2` (stereo not drawn) is lower in growth: 109% for the first, 101% for the second.

Compared with `Cc1csc(NC(c2ccccc2)c2c(C)nc3ccccn23)n1` (stereo not drawn), `Cc1ccc(-c2cc3nc(C(Cl)Cl)nc(-c4ccccc4C)n3n2)cc1` is lower in growth: 106% for the first, 54.1% for the second.

Going from `COc1cc(-c2nc(N=Nc3c(O)[nH]c4ccc(Br)cc34)[nH]c(=O)c2C#N)cc(OC)c1OC` to `COc1ccc(C(=O)c2cc(OC)c(OC)c(OC)c2OC)cc1O`, the growth falls from 114% to 86%.

Going from `Nc1cccc(-c2nc3sccn3c2-c2ccnc(NCCNS(=O)(=O)c3ccc(C(F)(F)F)cc3)n2)c1` to `O=[N+]([O-])c1cccc(-c2nc3sccn3c2-c2ccnc(NCCCNS(=O)(=O)c3ccc(Cl)cc3)n2)c1`, the growth falls from 58.8% to 49.2%.

Compared with `FC(F)(F)c1cccc(-c2cn3c(ccc4ccccc43)n2)c1`, `Cc1cc(N/N=C/c2nc(-c3ccccc3)oc2C)c2cc(Br)ccc2n1` is lower in growth: 109% for the first, 85.6% for the second.

Going from `CCCCCCN1CSC(=S)N(CCCCCC)C1` to `CC(C)(C)OC(=O)NC(CSCc1ccccc1)C(=O)ON1C(=O)CCC1=O` (stereo not drawn), the growth rises from 106% to 112%.

Compared with `Oc1ccc2cc(Br)ccc2c1-c1c(O)ccc2cc(Br)ccc12`, `Cc1ccc(S(=O)(=O)Nc2c(Br)cc(Br)cc2C(N)=O)cc1` is higher in growth: 54.7% for the first, 103% for the second.

Compared with `C=C(C)[C@@H]1C[C@H](O)Cc2cc(F)ccc2N1`, `CN(C[C@H]1Cc2c(cccc2N2CCN(Cc3ccccn3)CC2)CN1)[C@H]1CCCc2cccnc21` is lower in growth: 101% for the first, 69.6% for the second.

Going from `NC1=NC(SCc2ccccc2CCl)c2ncn(Cc3ccccc3CCl)c2N1` (stereo not drawn) to `Nc1nc(-c2ccccc2)c(CCCOc2ccc(NC(=O)CBr)cc2)c(=O)[nH]1`, the growth rises from 43.9% to 118%.

First: CC(C)(C)n1cc(-c2ccnc(NCCCNS(=O)(=O)c3ccccc3)c2)c(-c2cccc(O)c2)n1
Second: CC(C)(C)n1cc(-c2ccnc(NCCCNS(=O)(=O)c3ccc(F)cc3)c2)c(-c2cccc(O)c2)n1
The growth of the first is higher: 14.7% for the first, 13% for the second.

Compared with `O=[N+]([O-])c1ccc(C(c2ccccc2)c2ccccc2)cc1`, `Nc1ccc(C(=O)CSc2nc3ccccc3[nH]2)cc1` is higher in growth: 92.6% for the first, 120% for the second.

Compared with `CCNc1nc(S(=O)(=O)CC)nc2ccccc12`, `NC(N)=Nc1nc2ccccc2o1` is higher in growth: 114% for the first, 138% for the second.

First: CCC(=O)Oc1ccc(/C(=C(/C)Cc2cccc(OC)c2)c2ccc(OCCN(C)C)cc2)cc1
Second: CN(C)CCOC(=O)Nc1ccccc1Cl
The growth of the first is lower: 102% for the first, 113% for the second.

First: c1ccc(-c2nnc(-c3ccccn3)s2)nc1
Second: c1cc2[nH]ncc2cc1-c1nc2ccc3[nH]ncc3c2c2c1CCC2
The growth of the first is higher: 109% for the first, 25.7% for the second.

First: COc1ccc(-c2nc(N3CCCC3=O)sc2Br)cc1OC
Second: O=C(CCl)N(C1CCCCC1)C1CCCCC1
The growth of the first is higher: 112% for the first, 109% for the second.

`O=C1/C(=C/c2ccc(Cl)cc2)CN(C(=O)CCN2CCC(=NO)CC2)C/C1=C\c1ccc(Cl)cc1` was tested, and the growth was -83.9% (active).
`O=C1/C(=C/c2ccccc2)CN(C(=O)CCN2CCC(=NO)CC2)C/C1=C\c1ccccc1` was tested, and the growth was -46.8% (active).
In the case of `COc1ccc(-c2ccc(-c3ccc(C(=N)N)s3)s2)cc1Cl`, the growth is reported as -48.4% (active).
In the case of `CCN(CC)c1ccc2[nH]c3c(C(N)=O)cc(=O)c(=O)c=3oc2c1`, the growth is reported as 1.25% (active).
`C=C1CCC2C3(C)COC(c4c(OC)cccc4OC)OC3CCC2(C)C1C/C=C1/C(=O)OCC1O` (stereo not drawn) was tested, and the growth was -15.2% (active).
For `COc1ccc2c(c1)[nH]c(=O)c1c3cc(OC)ccc3cn21`, the growth was -14.1% (active).
`COc1ccccc1CNCCCN1C(=O)c2ccc3c4c(ccc(c24)C1=O)C(=O)N(CCCNCCCCNCCCN)C3=O` was tested, and the growth was -78.9% (active).

system: DU-145 prostate; assay: as above; settings: 10 µM unless noted

Compared with `CCN(CC)c1ccc(/C=C2\Oc3ccc(O)c(I)c3C2=O)cc1`, `CNc1ccc(Br)c2c1C(=O)c1ccccc1C2=O` is higher in growth: 87% for the first, 121% for the second.

Going from `CC1(c2ccc(Cl)cc2)OC(=O)CC(=O)O1` to `O=C1Nc2ccc(Cl)cc2C12Nc1cc(Cl)ccc1S2` (stereo not drawn), the growth falls from 108% to 96.5%.

Compared with `Cc1csc(NC(c2ccccc2)c2c(C)nc3ccccn23)n1` (stereo not drawn), `Cc1ccc(-c2cc3nc(C(Cl)Cl)nc(-c4ccccc4C)n3n2)cc1` is lower in growth: 110% for the first, 46.9% for the second.

First: COc1cc(-c2nc(N=Nc3c(O)[nH]c4ccc(Br)cc34)[nH]c(=O)c2C#N)cc(OC)c1OC
Second: COc1ccc(C(=O)c2cc(OC)c(OC)c(OC)c2OC)cc1O
The growth of the first is higher: 103% for the first, 35.6% for the second.

First: Nc1cccc(-c2nc3sccn3c2-c2ccnc(NCCNS(=O)(=O)c3ccc(C(F)(F)F)cc3)n2)c1
Second: O=[N+]([O-])c1cccc(-c2nc3sccn3c2-c2ccnc(NCCCNS(=O)(=O)c3ccc(Cl)cc3)n2)c1
The growth of the first is lower: 43.4% for the first, 64.2% for the second.

First: FC(F)(F)c1cccc(-c2cn3c(ccc4ccccc43)n2)c1
Second: Cc1cc(N/N=C/c2nc(-c3ccccc3)oc2C)c2cc(Br)ccc2n1
The growth of the first is higher: 106% for the first, 91.3% for the second.

First: CCCCCCN1CSC(=S)N(CCCCCC)C1
Second: CC(C)(C)OC(=O)NC(CSCc1ccccc1)C(=O)ON1C(=O)CCC1=O (stereo not drawn)
The growth of the first is higher: 113% for the first, 112% for the second.

Compared with `Oc1ccc2cc(Br)ccc2c1-c1c(O)ccc2cc(Br)ccc12`, `Cc1ccc(S(=O)(=O)Nc2c(Br)cc(Br)cc2C(N)=O)cc1` is higher in growth: 78.2% for the first, 113% for the second.

Going from `C=C(C)[C@@H]1C[C@H](O)Cc2cc(F)ccc2N1` to `C=C1CCC2C3(C)COC(c4c(OC)cccc4OC)OC3CCC2(C)C1C/C=C1/C(=O)OCC1O` (stereo not drawn), the growth falls from 107% to 21%.

Going from `NC1=NC(SCc2ccccc2CCl)c2ncn(Cc3ccccc3CCl)c2N1` (stereo not drawn) to `Nc1nc(-c2ccccc2)c(CCCOc2ccc(NC(=O)CBr)cc2)c(=O)[nH]1`, the growth rises from 64% to 104%.

First: CC(C)(C)n1cc(-c2ccnc(NCCCNS(=O)(=O)c3ccccc3)c2)c(-c2cccc(O)c2)n1
Second: CC(C)(C)n1cc(-c2ccnc(NCCCNS(=O)(=O)c3ccc(F)cc3)c2)c(-c2cccc(O)c2)n1
The growth of the first is lower: 55.1% for the first, 63.4% for the second.

Going from `O=C1/C(=C/c2ccccc2)CN(C(=O)CCN2CCC(=NO)CC2)C/C1=C\c1ccccc1` to `O=[N+]([O-])c1ccc(C(c2ccccc2)c2ccccc2)cc1`, the growth rises from 16.1% to 105%.

First: CN(C[C@H]1Cc2c(cccc2N2CCN(Cc3ccccn3)CC2)CN1)[C@H]1CCCc2cccnc21
Second: c1ccc(-c2nnc(-c3ccccn3)s2)nc1
The growth of the first is lower: 66.6% for the first, 110% for the second.

Compared with `CCNc1nc(S(=O)(=O)CC)nc2ccccc12`, `NC(N)=Nc1nc2ccccc2o1` is lower in growth: 103% for the first, 89.3% for the second.

Going from `CCC(=O)Oc1ccc(/C(=C(/C)Cc2cccc(OC)c2)c2ccc(OCCN(C)C)cc2)cc1` to `CN(C)CCOC(=O)Nc1ccccc1Cl`, the growth rises from 93.3% to 123%.

Going from `COc1ccc(-c2nc(N3CCCC3=O)sc2Br)cc1OC` to `c1cc2[nH]ncc2cc1-c1nc2ccc3[nH]ncc3c2c2c1CCC2`, the growth falls from 114% to 54.3%.

Going from `Nc1ccc(C(=O)CSc2nc3ccccc3[nH]2)cc1` to `O=C(CCl)N(C1CCCCC1)C1CCCCC1`, the growth rises from 103% to 112%.

`O=C1/C(=C/c2ccc(Cl)cc2)CN(C(=O)CCN2CCC(=NO)CC2)C/C1=C\c1ccc(Cl)cc1` was tested, and the growth was -89.2% (active).
For `COc1ccc(-c2ccc(-c3ccc(C(=N)N)s3)s2)cc1Cl`, the growth was 0.775% (active).
In the case of `CCN(CC)c1ccc2[nH]c3c(C(N)=O)cc(=O)c(=O)c=3oc2c1`, the growth is reported as -1.89% (active).
With `COc1ccc2c(c1)[nH]c(=O)c1c3cc(OC)ccc3cn21` the growth was 0.89% (active).
For `COc1ccccc1CNCCCN1C(=O)c2ccc3c4c(ccc(c24)C1=O)C(=O)N(CCCNCCCCNCCCN)C3=O`, the growth was -92.6% (active).
